Screens: PubChem, several laboratories
Compounds with a hit are over-represented: about 2.2% of the library has one in this group of screens.
PLC-beta3 inh: human PLC-beta3 inhibitors, primary screen, biochemical, fluorescence; 1-phosphatidylinositol 4,5-bisphosphate phosphodiesterase beta-3 (Homo sapiens), Q01970; Purified PLC-beta3, fluorogenic substrate; inhibition, % at 12.2 µM; 370,000 compounds, 0.18% hits; in the data active means inhibition above about 11%;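 further: 0% = median of compound wells on plate and 100% = full blocker control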
H9c2 protect: cardioprotection against H2O2-induced cell death, primary screen, uHTS, H9c2 cells, ATPLite luminescence. H9c2 cardiomyocytes, H2O2 injury protection, 2 h. protection from H2O2 cell death, % at 20 µM. 360,000 compounds, 0.63% hits;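 active means compounds giving at least 50% protection of heart cells from peroxide-induced death in the single-dose screen, raw or plate-pattern-corrected value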;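 further: 0% = DMSO wells with peroxide and 100% = DMSO wells without peroxide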
PLC-gamma1 inh: PLC-gamma1 enzyme inhibitors, primary screen, biochemical, fluorescence, purified enzyme; AID 720700, 2013; inhibition, % at 12.2 µM; 1-phosphatidylinositol 4,5-bisphosphate phosphodiesterase gamma-1 (Homo sapiens), P19174; 370,000 compounds, 0.84% hits; fluorogenic substrate; in the data active means inhibition above about 9.5%
FAS-TE inh: FAS thioesterase domain inhibitors, primary screen, biochemical, fluorescence intensity, uHTS; inhibition, % at 15 µM; AID 602261, 2012; recombinant FAS-TE, OMFH fluorogenic substrate, fluorescence endpoint; 360,000 compounds, 0.67% hits; Fatty acid synthase (Homo sapiens), P49327;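 active means compounds whose normalised, plate-corrected inhibition of enzyme fluorescence in the single-dose primary screen is 50% or more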;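 further: 0% = DMSO with enzyme and 100% = substrate without enzyme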
Numbers without * were called inactive; i = inactive; x = not tested or not shown.

SMILES | PLC-beta3 inh | H9c2 protect | PLC-gamma1 inh | FAS-TE inh
CCNC(=S)N1CCN(c2ccccc2OCC)CC1 | 2.3 | 4.0 | 2.5 | -4.4
COc1ccc(C(=O)C(C)OC(=O)c2cccc(S(=O)(=O)Nc3cc(Cl)c(OC)cc3OC)c2)cc1 (stereo unspecified) | x | -5.5 | x | 57.1*
OC1CCN(c2c3c(nc4cc(-c5cccc(F)c5)nn24)CCCC3)CC1 | -141.2 | 59.3* | -108.6 | 6.0
CC(C)=CCc1c(O)ccc2c1OC(c1ccc(O)c(O)c1)CC2=O (stereo unspecified) | -16.1 | 53.9* | -12.4 | -1.9
c1ccc(-c2oc3ncnc(NCCN4CCOCC4)c3c2-c2ccccc2)cc1 | -59.4 | 52.6* | -19.4 | 14.3
COC(=O)CCC(=O)N1CCCC(N2CCN(c3ccc(OC)cc3)CC2)C1 (stereo unspecified) | 3.9 | 3.2 | -3.6 | -5.3
O=c1c2cc(Br)ccc2nc2n1CCCCC2 | x | -9.6 | x | -2.2
S=c1[nH]nc(-c2cc(-c3ccccc3)n[nH]2)n1N=Cc1cccc(Oc2ccccc2)c1 | -0.3 | x | -3.9 | x
Cc1ccc(NC(=O)CCc2nc3ccccc3c(=O)[nH]2)cc1S(=O)(=O)N1CCOCC1 | -10.6 | 86.2* | -5.0 | -2.9
COc1ccc(-c2nn(-c3ccccc3)cc2C(=O)Nc2cccc(S(=O)(=O)NC3=NCCC3)c2)cc1 | -4.4 | 18.6 | 6.2 | 30.7
C=CCn1c(COc2ccc(Cl)cc2)nnc1SCC(=O)c1ccc(-c2ccccc2)cc1 | 5.1 | x | -2.8 | x
O=c1c2ccccc2c(C=NCc2ccccn2)c(O)n1-c1ccccc1 | -13.0 | 2.7 | -9.9 | 4.4
CCCC(C(=O)NC1CCCC1)N(Cc1ccccc1)C(=O)c1snc(C(N)=O)c1N (stereo unspecified) | -76.5 | -1.2 | -57.5 | 2.9
COc1ccc(C(C(=O)NC2CCCCC2)N(Cc2cccs2)C(=O)Cc2c[nH]c3ccccc23)cc1OC (stereo unspecified) | 3.0 | 52.2* | -1.6 | -6.8
COc1cc(/C=C2\SC(N)=NC2=O)ccc1OCC(=O)Nc1ccccc1C | -8.7 | 53.8* | -4.1 | -11.5
CCCCc1c(Cc2ccccc2)ncn1CCc1ccccc1OC | 0.4 | x | 1.6 | 12.5
CCOC(=O)C1CCN(C(c2cc3c(C)ccc(C)c3[nH]c2=O)c2nnnn2C2CCCCC2)CC1 (stereo unspecified) | -54.4 | 56.6* | -42.1 | 0.1
Cc1ccc(C)c(S(=O)(=O)N2CCN(C(=O)CCc3nc4ccccc4c(=O)[nH]3)CC2)c1 | -16.3 | 57.4* | -7.2 | -0.1
CC1CCN(C2(O)C(=O)Nc3ccc(Cl)cc32)CC1 (stereo unspecified) | -4.3 | -1.2 | 0.5 | -3.2
CCCCCCC/C=C(\C)[C@@H](O)[C@@H](C)C(=O)N1CCC[C@@H]1C(=O)O[C@H](C(=O)O[C@@H](C)C(=O)O)[C@@H](C)CC | 1.2 | x | 0.3 | x
COC(=O)[C@]12C[C@H](CC(=O)NCCCCc3ccccc3)C(=O)N(Cc3cccc4ccccc34)C1=C[C@H](C(C)(C)C)O[C@@H]2C | -1.1 | x | 0.9 | x
CN(C)c1ccc(C(C(=O)NCC2CCCO2)N(Cc2ccccc2)C(=O)c2snc(C(N)=O)c2N)cc1 (stereo unspecified) | -3.6 | 51.4* | -0.1 | 0.6
Cc1cc(C)c(S(=O)(=O)N2CCCc3ccccc32)c(C)c1 | -3.9 | -13.0 | -0.2 | 30.9
C[C@@H]1ON(C)[C@H]2C[C@H]3c4[nH]c5ccc(-c6ccc7c(c6)OCO7)cc5c4CCN3C[C@@H]12 | -61.0 | 62.2* | -34.8 | -2.7
Cc1c(C(=O)N(Cc2cccc(Br)c2)C2CCS(=O)(=O)C2)oc2ccc(F)cc12 (stereo unspecified) | -5.2 | 0.1 | 3.9 | 35.6
SMILES | PLC-beta3 inh | H9c2 protect | PLC-gamma1 inh | FAS-TE inh
COc1ccc2nc(C)cc(SCC(=O)N/N=C/c3ccc(O)cc3O)c2c1 | -12.1 | 51.8* | -8.5 | -4.6
O=C1C2C3C=CC(CC3)C2C(=O)N1c1cccc(Br)c1 (stereo unspecified) | -2.5 | 75.5* | 2.5 | -3.4
COc1ccc(-c2cc(=O)c3ccccc3[nH]2)cc1 | -16.1 | 56.4* | -6.9 | -7.3
CCOc1ccc(OCC(=O)N2CCOCC2)cc1 | -0.5 | 14.9 | -3.0 | -11.8
O=C(Nc1cccc(Cl)c1)C1=Cc2cc(Cl)ccc2OC1 | -26.2 | -22.5 | -14.8 | 23.7
COc1ccc(OC)c(Nc2cc3ccccc3c(=O)[nH]2)c1 | -39.9 | 53.6* | -23.4 | 26.1
Cc1nn(-c2ccccc2)nc1C(=O)Nc1cccc(C(=O)NC2CC2)c1 | 0.7 | 61.3* | -2.0 | 8.5
CCCCc1n[nH]c2c1/C(=N/O)CC(C)(C)C2 | 1.5 | -8.6 | 0.7 | -20.8
O=C(NNC(=O)c1ccccc1O)c1ccc(Cl)c(S(=O)(=O)N2CCc3ccccc32)c1 | -25.5 | 21.6 | -21.6 | 20.2
O=C(O)c1ccccc1C(c1ccc(O)cc1)c1ccc(O)cc1 | -4.8 | -3.5 | 5.5 | -6.2
OC(COc1ccc(OCc2ccccc2)cc1)CN1CCCCC1 (stereo unspecified) | 1.8 | 1.9 | 1.4 | -6.9
COc1cccc([C@@H]2NC(=O)C/C=C/[C@H](C)[C@H](c3cccc(OC)c3)NC(=O)C/C=C/[C@@H]2C)c1 | 1.6 | x | -0.4 | x
COc1ccc(NS(=O)(=O)c2cn(C)cn2)cc1 | 0.9 | 5.4 | -1.0 | -6.7
COc1ccc(-c2cc(=O)oc3c(C)c(O)c(CN(C)C)cc23)cc1 | i | 70.1* | i | 0.4
COc1ccc(-c2noc(CN(C)S(=O)(=O)c3ccccc3)n2)cc1OC | -1.8 | 55.2* | -0.7 | 5.8
CCOc1cc(/C=C(\C#N)C(=O)Nc2cccc(C(=O)O)c2)cc(Br)c1OC(=O)c1ccc(OC)cc1 | -9.2 | -2.1 | -1.3 | 84.3*
Cc1ccc(CN(C(=O)CNC(=O)c2cccs2)C(C(=O)NCC2CCCO2)c2ccccc2)cc1 (stereo unspecified) | 1.2 | 91.4* | -0.1 | 4.7
CCCCn1c(SCc2nc(N)nc(Nc3ccccc3C)n2)nc2ccccc2c1=O | 1.3 | 32.6 | -1.0 | 15.1
CC12CN3CC(C)(CN(C1)C3c1ccc3c(c1)OCO3)C2 (stereo unspecified) | 3.6 | 1.5 | 3.2 | -7.0
COc1cc(-c2cc(-c3ccc(O)cc3)nc(N)c2C#N)ccc1O | -297.7 | 49.5* | -277.6 | -0.4
COc1ccc(OC)c(Nc2nc(N)nc(-c3cc4ccccc4o3)n2)c1 | 6.4 | 56.1* | 6.1 | -0.5
COC(=O)c1cc(C)oc1C | -0.1 | x | -1.3 | x
CCn1ccnc1CN(C)Cc1cn(-c2cccc(C)c2)nc1-c1cccc(F)c1 | 4.1 | 6.8 | 7.6 | 14.8
C=CCN1CCc2c(cc(O)c(O)c2Cl)C(c2ccccc2)C1 (stereo unspecified) | -3.8 | 75.5* | 0.9 | -8.0
C[C@@H]1CN([C@H](C)CO)C(=O)CCCn2cc(nn2)CO[C@H]1CN(C)S(=O)(=O)c1ccc(Cl)cc1 | -2.0 | x | 0.6 | x
CCN(CC)C(=O)CC[C@H]1CC[C@]2(CCCN(C(=O)C3CCCC3)C2)O1 | -0.8 | x | -0.6 | x
Cc1nc(SCC(=O)NCc2ccc(F)cc2)c2c(=O)n(C)c(=O)n(C)c2n1 | -0.1 | 52.9* | -0.2 | 18.6
O=C(COc1ccc(Cl)cc1)Nc1nc(-c2ccc(S(=O)(=O)N3CCOCC3)cc2)cs1 | -28.6 | -7.7 | -21.8 | 63.4*
